# In all, about 290,000 compounds went through this assay and about 110 (0.038%) were called active. About 3% were inconclusive and are not listed. The sample holds actives, similar compounds and a random draw of the others, so the mix is not that of the screen. The call rests on the fitted dose curve; in most records, active means well fitted inhibition curve with a large enough effect in the polarisation, with a control signal flat (not every such curve was filed as active); inconclusive means small, poorly fitted or top-dose-only effect, or effect the other way, or a change in a side signal; inactive means no such curve, though single readings can be large or run the other way; the % refers to the polarisation.
# Target: Histone-lysine N-methyltransferase 2A (Homo sapiens) (UniProt Q03164)
# Experiment: qHTS Fluorescence Polarization Assay for Inhibitors of MLL CXXC domain - DNA interaction
# Settings: MLL-CXXC / FITC-HOXA9 DNA fluorescence polarization; series mostly up to 115 µM; activity change, negative = inhibition: at the top concentration
# Outline: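 Fluorescence polarization: 7 uM MLL-CXXC (stock) preincubated 5 min with compounds, then 50 nM fluorescein-HOX-A9 DNA (stock) added; 30 min ambient. Buffer 50 mM Tris-HCl pH 7.5, 50 mM NaCl, 1 mM DTT, 0.05% BSA.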
# Potency means the concentration at half of the fitted maximal effect.
# Histone-lysine N-methyltransferase 2A (Homo sapiens), sequence (Q03164 whole entry, looked up, the tested form may be a part): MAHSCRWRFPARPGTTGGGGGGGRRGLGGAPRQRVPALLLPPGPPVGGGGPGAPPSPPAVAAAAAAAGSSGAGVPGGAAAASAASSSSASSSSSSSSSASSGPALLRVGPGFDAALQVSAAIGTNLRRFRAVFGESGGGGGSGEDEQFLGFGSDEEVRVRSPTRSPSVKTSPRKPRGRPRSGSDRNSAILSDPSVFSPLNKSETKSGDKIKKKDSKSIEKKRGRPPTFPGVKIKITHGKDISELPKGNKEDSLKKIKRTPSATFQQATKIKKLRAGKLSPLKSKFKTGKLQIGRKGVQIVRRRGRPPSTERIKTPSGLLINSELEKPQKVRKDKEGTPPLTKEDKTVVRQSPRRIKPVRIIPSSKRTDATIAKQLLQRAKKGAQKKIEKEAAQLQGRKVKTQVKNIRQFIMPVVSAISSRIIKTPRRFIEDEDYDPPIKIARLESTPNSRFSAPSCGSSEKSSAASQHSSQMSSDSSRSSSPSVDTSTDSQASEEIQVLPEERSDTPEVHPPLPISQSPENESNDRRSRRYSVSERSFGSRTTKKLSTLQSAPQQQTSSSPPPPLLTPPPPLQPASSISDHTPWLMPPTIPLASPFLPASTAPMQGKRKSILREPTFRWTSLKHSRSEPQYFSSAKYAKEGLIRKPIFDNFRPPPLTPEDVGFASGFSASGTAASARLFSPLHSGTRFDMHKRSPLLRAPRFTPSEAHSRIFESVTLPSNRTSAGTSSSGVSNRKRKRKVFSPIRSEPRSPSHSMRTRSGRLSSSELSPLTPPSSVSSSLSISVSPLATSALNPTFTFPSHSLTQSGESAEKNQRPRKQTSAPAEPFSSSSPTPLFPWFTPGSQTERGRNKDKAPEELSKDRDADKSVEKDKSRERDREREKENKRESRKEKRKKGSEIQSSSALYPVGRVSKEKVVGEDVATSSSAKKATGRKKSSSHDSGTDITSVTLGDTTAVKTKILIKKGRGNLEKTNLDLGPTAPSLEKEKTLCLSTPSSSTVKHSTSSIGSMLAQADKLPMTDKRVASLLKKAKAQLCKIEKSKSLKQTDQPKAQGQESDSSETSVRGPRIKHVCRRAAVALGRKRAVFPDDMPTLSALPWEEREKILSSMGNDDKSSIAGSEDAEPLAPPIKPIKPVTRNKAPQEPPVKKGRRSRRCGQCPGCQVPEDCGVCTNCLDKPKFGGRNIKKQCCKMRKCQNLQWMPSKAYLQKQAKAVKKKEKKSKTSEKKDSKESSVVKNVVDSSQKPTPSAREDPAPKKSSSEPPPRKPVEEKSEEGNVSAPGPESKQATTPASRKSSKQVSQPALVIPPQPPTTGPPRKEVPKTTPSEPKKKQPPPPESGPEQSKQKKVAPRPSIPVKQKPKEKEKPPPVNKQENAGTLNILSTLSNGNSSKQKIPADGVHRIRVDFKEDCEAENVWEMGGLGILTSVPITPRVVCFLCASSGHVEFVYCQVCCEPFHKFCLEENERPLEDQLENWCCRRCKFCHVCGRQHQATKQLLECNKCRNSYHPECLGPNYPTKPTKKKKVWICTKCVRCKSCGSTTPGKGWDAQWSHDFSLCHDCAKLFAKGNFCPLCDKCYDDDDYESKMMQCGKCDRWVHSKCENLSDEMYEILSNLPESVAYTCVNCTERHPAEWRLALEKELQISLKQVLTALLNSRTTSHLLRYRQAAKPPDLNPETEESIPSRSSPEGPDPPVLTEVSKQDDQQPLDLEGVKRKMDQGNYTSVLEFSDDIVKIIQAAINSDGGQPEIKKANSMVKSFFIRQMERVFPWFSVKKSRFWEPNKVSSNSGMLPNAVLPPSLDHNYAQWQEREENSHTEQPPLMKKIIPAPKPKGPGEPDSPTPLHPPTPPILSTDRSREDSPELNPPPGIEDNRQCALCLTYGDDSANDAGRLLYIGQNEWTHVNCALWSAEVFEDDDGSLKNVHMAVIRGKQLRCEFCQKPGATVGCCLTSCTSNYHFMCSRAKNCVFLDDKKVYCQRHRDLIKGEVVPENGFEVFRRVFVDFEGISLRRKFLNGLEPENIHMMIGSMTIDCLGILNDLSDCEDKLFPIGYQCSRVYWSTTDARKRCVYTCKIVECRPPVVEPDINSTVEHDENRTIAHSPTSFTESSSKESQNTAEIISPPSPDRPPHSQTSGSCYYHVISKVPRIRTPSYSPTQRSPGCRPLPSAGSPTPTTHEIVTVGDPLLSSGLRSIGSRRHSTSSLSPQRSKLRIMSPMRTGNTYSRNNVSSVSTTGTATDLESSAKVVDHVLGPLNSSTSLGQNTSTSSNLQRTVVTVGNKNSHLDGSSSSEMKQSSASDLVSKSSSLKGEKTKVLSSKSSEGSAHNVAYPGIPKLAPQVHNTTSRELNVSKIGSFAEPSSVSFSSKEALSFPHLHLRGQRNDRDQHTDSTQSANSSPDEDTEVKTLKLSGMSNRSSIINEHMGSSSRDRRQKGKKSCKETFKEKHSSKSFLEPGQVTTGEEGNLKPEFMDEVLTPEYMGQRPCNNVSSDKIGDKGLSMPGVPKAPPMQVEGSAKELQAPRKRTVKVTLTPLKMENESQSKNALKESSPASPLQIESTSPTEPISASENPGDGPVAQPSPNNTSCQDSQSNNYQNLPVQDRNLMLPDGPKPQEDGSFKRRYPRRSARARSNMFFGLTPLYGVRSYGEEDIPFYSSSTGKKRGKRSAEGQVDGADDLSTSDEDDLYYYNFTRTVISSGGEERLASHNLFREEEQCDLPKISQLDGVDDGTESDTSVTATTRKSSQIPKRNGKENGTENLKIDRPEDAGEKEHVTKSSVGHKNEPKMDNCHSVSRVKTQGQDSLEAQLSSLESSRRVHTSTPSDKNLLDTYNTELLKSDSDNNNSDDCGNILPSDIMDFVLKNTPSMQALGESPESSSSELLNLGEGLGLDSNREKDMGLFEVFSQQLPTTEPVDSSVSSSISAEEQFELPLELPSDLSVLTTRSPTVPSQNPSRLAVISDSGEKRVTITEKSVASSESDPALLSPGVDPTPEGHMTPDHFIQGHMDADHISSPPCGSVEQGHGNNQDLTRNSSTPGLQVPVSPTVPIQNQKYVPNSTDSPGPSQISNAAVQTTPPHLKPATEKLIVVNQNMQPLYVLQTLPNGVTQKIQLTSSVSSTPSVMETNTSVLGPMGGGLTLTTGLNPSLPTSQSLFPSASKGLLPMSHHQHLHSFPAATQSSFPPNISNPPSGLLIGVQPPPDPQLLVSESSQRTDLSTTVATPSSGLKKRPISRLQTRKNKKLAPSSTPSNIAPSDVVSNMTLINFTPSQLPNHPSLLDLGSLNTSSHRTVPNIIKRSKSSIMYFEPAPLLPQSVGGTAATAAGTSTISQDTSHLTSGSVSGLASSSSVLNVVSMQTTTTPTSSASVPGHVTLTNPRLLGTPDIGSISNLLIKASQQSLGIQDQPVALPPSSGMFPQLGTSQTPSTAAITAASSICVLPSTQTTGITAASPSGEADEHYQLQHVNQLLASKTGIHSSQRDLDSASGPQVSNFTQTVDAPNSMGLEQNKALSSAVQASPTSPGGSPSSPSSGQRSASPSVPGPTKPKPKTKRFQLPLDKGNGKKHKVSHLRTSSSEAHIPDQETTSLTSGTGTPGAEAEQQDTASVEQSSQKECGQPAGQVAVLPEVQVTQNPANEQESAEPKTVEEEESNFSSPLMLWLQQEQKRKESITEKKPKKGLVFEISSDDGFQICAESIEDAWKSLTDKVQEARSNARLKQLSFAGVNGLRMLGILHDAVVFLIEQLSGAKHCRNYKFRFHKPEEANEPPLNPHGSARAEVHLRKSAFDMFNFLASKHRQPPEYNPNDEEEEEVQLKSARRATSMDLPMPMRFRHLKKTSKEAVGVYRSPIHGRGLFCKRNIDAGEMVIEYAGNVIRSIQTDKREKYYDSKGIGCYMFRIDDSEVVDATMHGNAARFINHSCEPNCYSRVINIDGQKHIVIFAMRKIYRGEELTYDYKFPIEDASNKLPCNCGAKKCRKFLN
Compound,"activity change, negative = inhibition",Potency
CCOC(=O)Cn1c(O)c(N=NC(=O)CNC(=O)Cc2ccccc2)c2ccccc21,-5.83% (inactive),
COc1cc(/C=C2/C(=O)NN(c3ccc(F)cc3)C2=O)cc([N+](=O)[O-])c1O,,20 µM (active)
Cc1nn(C)c(Cl)c1CN1CCC(Oc2ccc(C(=O)N3CCCC3)cc2)CC1,4.04% (inactive),
CCOc1ccc2nc(N(CCCN(C)C)C(=O)c3ccc(C(=O)c4ccccc4)cc3)sc2c1,5.3% (inactive),
Cc1ccc(NC(=O)CSc2cccc3cccnc23)c(C)c1,-0.728% (inactive),
COCCCN1C(=O)C(=O)/C(=C(/O)c2ccc(S(=O)(=O)N3CCOCC3)cc2)C1c1ccc(F)cc1 (stereo not drawn),-6.08% (inactive),
CCCCc1nc2cc(C(=O)NCCc3cnn(C)c3)ccc2o1,8.7% (inactive),
CCCNC(=O)c1ccc(N2CCC3(CC2)CC(c2ccc(Cl)cc2)=NO3)c([N+](=O)[O-])c1,1.09% (inactive),
O=C(NCCN1CCOC1=O)C1CCC(=O)N(CCc2ccc(Cl)cc2)C1 (stereo not drawn),-2.88% (inactive),
O=C(NCCCn1ccnc1)c1cc2c(s1)CCCC2,-5.38% (inactive),
CCOC(=O)/C(N=Nc1cc(C(=O)O)cc(C(=O)O)c1)=C(\O)CCl,,25.1 µM (active)
NC(=O)C(=O)N/N=C/c1ccc([N+](=O)[O-])o1,-4.71% (inactive),
Cc1cccc(CN2CCC(n3nccc3NC(=O)c3ccccc3C)CC2)n1,0.021% (inactive),
Cc1cccc(-n2ncc(Cl)c(Cl)c2=O)c1,0.435% (inactive),
O=C(O)C(c1ccccc1)N1C(=O)/C(=C\c2ccc(-c3cccc(Cl)c3)o2)SC1=S (stereo not drawn),49.4% (inactive),
O=S(=O)(c1ccc(Br)c2ccccc12)N1CCOCC1,-2.11% (inactive),
Cc1cccc(C)c1-n1c(C)cc(/C=C2\C(=O)NN(c3ccccc3)C2=O)c1C,-14.4% (inactive),
Cc1cc(C)nc(N/N=C/c2c(CO)cnc(C)c2O)n1,27% (inactive),
O=C(NCc1ccncc1)C(=O)NCC1OCCN1S(=O)(=O)c1ccc(Br)cc1 (stereo not drawn),11% (inactive),
O=C(NCCCn1ccnc1)c1cc(Br)c(Br)s1,1.28% (inactive),
CCCNC(=O)c1cnc(-c2ccccc2)nc1-c1ccccc1,18.4% (inactive),
Cc1ccc(S(=O)(=O)N/N=C(\c2ccccc2)C2CC2)cc1,-5.98% (inactive),
O=C1CCC(C(=O)N2CCN(c3ccccc3Cl)CC2)CN1CC1CCCCC1 (stereo not drawn),-0.943% (inactive),
CCOC(=O)C1CCN(S(=O)(=O)c2ccc3c(c2)N(C)C(=O)CC(=O)N3C)CC1,10.6% (inactive),
Cc1cc(=O)oc2c3c(cc(OCC(=O)N[C@H](C(=O)O)c4ccccc4)c12)OC(C)(C)CC3,13.2% (inactive),
O=C(NC1CCN(S(=O)(=O)c2ccc(F)cc2)CC1)c1ccccc1,-1.5% (inactive),
O=C(NCc1ccncc1)C1CCN(C(=O)c2cccc(Cl)c2)CC1,7.78% (inactive),
O=C(CNC(=O)[C@@H]1Cc2ccccc2CN1)NC1CCCCC1,-11.1% (inactive),

# — PubChem BioAssay AID2662 (National Center for Advancing Translational Sciences (NCATS), 2010)
